According to the antibiotic and cytotoxicity screens of Wong et al. (2023):
Among all 39,000 compounds or so, about 1,500 (3.8%) were called active. For the sample, actives were picked, then their nearest neighbours and some compounds at random.

test system: HSkMC (human skeletal muscle cells); assay: cytotoxicity call (relative viability < 0.9); conditions: 10 µM

Q: How did the cytotoxicity call turn out when `NCC1OC(OC2C(CO)OC(OC3C(O)C(N)CC(N)C3OC3OC(CN)C(O)C(O)C3N)C2O)C(N)C(O)C1O.O=S(=O)(O)O.O=S(=O)(O)O.O=S(=O)(O)O` (stereo not given) was run?
A: inactive

Q: For `O=C(C[C@@H]1CC[C@@H]2[C@H](COC[C@@H](O)CN2S(=O)(=O)c2cccc(Cl)c2)O1)NCc1ccncn1`, which cytotoxicity call is on record?
A: inactive

Q: For `CS(=O)(=O)N1[C@@H]2c3ccc(-c4ccc(F)cc4)c(=O)n3C[C@@H]2[C@@H](CO)[C@@H]1C(=O)O`, which cytotoxicity call is on record?
A: inactive

Q: With `Cc1ccc(OCCn2c(CC(C)(C)C)nc3ccccc32)cc1` as the compound, how does the cytotoxicity call read?
A: inactive

Q: How did the cytotoxicity call turn out when `CC(C)(C)[S@@](=O)N1Cc2cc(C(=O)NCc3ccc4c(c3)OCO4)nc(CCNS(=O)(=O)c3ccccc3)c2[C@H]1CCO` was run?
A: inactive

Q: `C[C@@H]1CN([C@H](C)CO)C(=O)Cc2cc(NC(=O)CCC(F)(F)F)ccc2O[C@H]1CN(C)Cc1ccc(-c2ccccc2)cc1` was tested. Which cytotoxicity call did it give?
A: inactive

Q: With `COc1cc(N2CCC(O)CC2)ccc1Nc1cc(Nc2ccccc2S(=O)(=O)C(C)C)c2cc[nH]c2n1` as the compound, how does the cytotoxicity call read?
A: inactive

Q: Which cytotoxicity call does the source give for `C[C@H](CO)N1C[C@H](C)[C@@H](CN(C)C(=O)Nc2ccc(F)cc2)OCCCC[C@H](C)Oc2ccc(NC(=O)Cc3ccccc3)cc2C1=O` here?
A: inactive

Q: Which cytotoxicity call does the source give for `COc1ccccc1S(=O)(=O)N1C[C@H](O)COC[C@H]2O[C@@H](CC(=O)O)CC[C@@H]21` here?
A: inactive

Q: With `C[C@H](CO)N1C[C@H](C)[C@@H](CN(C)CC2CC2)OCCCC[C@H](C)Oc2ccc(NC(=O)Nc3ccc(C(F)(F)F)cc3)cc2C1=O` as the compound, how does the cytotoxicity call read?
A: inactive

Q: With `C[C@@H]1CN([C@@H](C)CO)C(=O)c2cc(NC(=O)Nc3cccc4ccccc34)ccc2O[C@@H](C)CCCCO[C@H]1CN(C)CC1CC1` as the compound, how does the cytotoxicity call read?
A: inactive

Q: `O=C(CCCCCNC(=O)OCc1ccc(CN(C(=O)Nc2ccccc2)[C@@H](Cc2ccccc2)Cn2cc(-c3ccccn3)nn2)cc1)NO` was tested. Which cytotoxicity call did it give?
A: inactive

Q: Which cytotoxicity call does the source give for `Cc1noc(C)c1NC(=O)Nc1ccc2c(c1)C(=O)N([C@H](C)CO)C[C@H](C)[C@H](CN(C)S(=O)(=O)c1cccs1)OCCCC[C@H](C)O2` here?
A: inactive

Q: For `C[C@H](CO)N1C[C@H](C)[C@H](CN(C)Cc2ccc(Oc3ccccc3)cc2)Oc2ccc(NC(=O)Nc3ccc4c(c3)OCO4)cc2C1=O`, which cytotoxicity call is on record?
A: inactive

Q: For `C[C@@H]1CN([C@@H](C)CO)C(=O)c2cc(NC(=O)Nc3ccccc3)ccc2O[C@@H](C)CCCCO[C@@H]1CN(C)Cc1ccncc1`, which cytotoxicity call is on record?
A: inactive

Q: How did the cytotoxicity call turn out when `Cn1c(=O)c(F)c(Nc2ccc(I)cc2F)c2c(=O)n(C[C@@H](O)CO)cnc21` was run?
A: active

Q: How did the cytotoxicity call turn out when `OC[C@@H]1CC[C@@H]2O[C@H](CCc3ccc(C#CCc4ccccc4)cc3)[C@H](n3cc(-c4ccccc4)nn3)C[C@@H]2O1` was run?
A: inactive

Q: Which cytotoxicity call does the source give for `C[C@@H]1CCCCO[C@@H](CN(C)Cc2ccc(C(F)(F)F)cc2)[C@H](C)CN([C@@H](C)CO)C(=O)c2cc(NC(=O)CCC(F)(F)F)ccc2O1` here?
A: inactive

Q: For `C[C@H](CO)N1C[C@H](C)[C@H](CN(C)C(=O)Nc2ccc(F)cc2)Oc2ccc(NC(=O)Nc3cccc4ccccc34)cc2C1=O`, which cytotoxicity call is on record?
A: inactive

Q: With `O=C(Nc1ccc(C(F)(F)F)cc1)Nc1cccc(Cl)c1` as the compound, how does the cytotoxicity call read?
A: active

Q: Which cytotoxicity call does the source give for `COc1ccccc1C#Cc1ccc2c(c1)O[C@H](CN(C)Cc1ccncc1)[C@H](C)CN([C@@H](C)CO)S2(=O)=O` here?
A: inactive

Q: With `COc1ccc(S(=O)(=O)Nc2ccc3c(c2)OC[C@@H](C)N(C)C[C@@H](C)[C@H](OC)CN(C)C3=O)cc1` as the compound, how does the cytotoxicity call read?
A: inactive

Q: For `COc1ccc(NC(=O)Nc2ccc3c(c2)C(=O)N([C@H](C)CO)C[C@@H](C)[C@H](CN(C)Cc2ccc(C(F)(F)F)cc2)OCCCC[C@H](C)O3)cc1`, which cytotoxicity call is on record?
A: inactive

Q: How did the cytotoxicity call turn out when `C[C@@H]1CN([C@H](C)CO)C(=O)c2cc(NC(=O)Cn3cnnn3)ccc2O[C@@H]1CN(C)Cc1ccc(Oc2ccccc2)cc1` was run?
A: inactive

Q: For `N[C@@H](C(=O)N[C@@H]1C(=O)N2C(C(=O)O)=C(Cl)CS[C@H]12)c1ccccc1`, which cytotoxicity call is on record?
A: inactive

Q: For `C[C@@H]1CCCCO[C@H](CN(C)Cc2ccc(Cl)c(Cl)c2)[C@@H](C)CN([C@@H](C)CO)C(=O)c2cc(NC(=O)Nc3ccc(C(F)(F)F)cc3)ccc2O1`, which cytotoxicity call is on record?
A: inactive

Q: For `C[C@H](CO)N1C[C@H](C)[C@@H](CN(C)Cc2ccc(C(=O)Nc3ccccc3N)cc2)Oc2ccc(NC(=O)Nc3ccc(C(F)(F)F)cc3)cc2C1=O`, which cytotoxicity call is on record?
A: inactive

Q: For `C[C@@H]1CCCCO[C@H](CN(C)Cc2ccc(Cl)c(Cl)c2)[C@H](C)CN([C@@H](C)CO)C(=O)c2cc(NC(=O)CCC(F)(F)F)ccc2O1`, which cytotoxicity call is on record?
A: inactive

Q: How did the cytotoxicity call turn out when `C[C@H]1CCCCO[C@@H](CN(C)Cc2ccccc2)[C@@H](C)CN([C@@H](C)CO)C(=O)c2cc(NC(=O)Nc3cccc4ccccc34)ccc2O1` was run?
A: active

Q: How did the cytotoxicity call turn out when `C[C@@H]1CCCCO[C@H](CN(C)C(=O)CCC(F)(F)F)[C@@H](C)CN([C@H](C)CO)C(=O)c2cc(NC(=O)Cc3ccccc3)ccc2O1` was run?
A: inactive

Q: How did the cytotoxicity call turn out when `CCO[C@H]1OC(C(=O)N2CCN(C)CC2)=C[C@@H](c2coc3ccccc3c2=O)[C@@H]1CCCOC(=O)NCCCCCC(=O)NO` was run?
A: inactive

Q: Which cytotoxicity call does the source give for `COC1C(O)CC(=O)OC(C)CC=CC=CC(O)C(C)CC(CC=O)C1OC1OC(C)C(OC2CC(C)(O)C(OC(=O)CC(C)C)C(C)O2)C(N(C)C)C1O` (stereo not given) [KITASAMYCINS [A1 shown] ] here?
A: inactive

Q: How did the cytotoxicity call turn out when `C[C@H](CO)N1C[C@H](C)[C@H](CN(C)C(=O)Nc2cccc3ccccc23)Oc2ccc(NC(=O)Nc3ccccc3)cc2C1=O` was run?
A: inactive

Q: For `C[C@H](CO)N1C[C@H](C)[C@@H](CN(C)C(=O)Nc2cccc3ccccc23)Oc2ccc(NC(=O)Nc3ccc4c(c3)OCO4)cc2C1=O`, which cytotoxicity call is on record?
A: inactive

Q: For `C[C@H]1CN([C@@H](C)CO)C(=O)c2cc(NS(=O)(=O)c3ccc(Cl)cc3)ccc2O[C@@H]1CN(C)Cc1ccc(-c2ccccc2)cc1`, which cytotoxicity call is on record?
A: inactive

Q: How did the cytotoxicity call turn out when `CO[C@@H]1CN(C)C(=O)c2cc(NS(C)(=O)=O)ccc2OC[C@H](C)N(C(=O)C2CCCCC2)C[C@@H]1C` was run?
A: inactive

Q: `O=C1C=CC(=O)N1c1ccc(O)cc1` was tested. Which cytotoxicity call did it give?
A: active

Q: For `C=CCC[C@H](Cc1ccc(F)cc1)C(=O)OC[C@@H](Cc1c[nH]c2ccccc12)NC(=O)[C@@H](CC=C)CC(=O)N[C@@H](CO)Cc1ccccc1`, which cytotoxicity call is on record?
A: inactive

Q: With `C[C@H]1O[C@@H](O[C@H]2CC[C@@]3(C)[C@@H](CC[C@@]4(C)[C@@H]3CC=C3[C@H]5C[C@](C)(C(=O)O)CC[C@]5(C(=O)O[C@H]5O[C@@H](CO)[C@@H](O)[C@@H](O)[C@@H]5O)CC[C@@]34C)[C@@]2(C)CO)[C@@H](O)[C@@H](O[C@H]2O[C@@H](CO)[C@@H](O)[C@@H](O)[C@@H]2O)[C@@H]1O` as the compound, how does the cytotoxicity call read?
A: inactive

Q: `C[C@H]1CN([C@@H](C)CO)S(=O)(=O)c2ccc(-c3cccnc3)cc2O[C@@H]1CN(C)C(=O)c1cccc(F)c1` was tested. Which cytotoxicity call did it give?
A: inactive

Q: How did the cytotoxicity call turn out when `C[C@@H]1CCCCO[C@@H](CN(C)Cc2ccc(C(=O)Nc3ccccc3N)cc2)[C@@H](C)CN([C@H](C)CO)C(=O)c2cc(NC(=O)Nc3ccc(C(F)(F)F)cc3)ccc2O1` was run?
A: active

Q: How did the cytotoxicity call turn out when `C[C@H](CO)N1C[C@H](C)[C@H](CN(C)C(=O)NC2CCCCC2)OCCCC[C@H](C)Oc2ccc(NC(=O)Nc3ccc(C(F)(F)F)cc3)cc2C1=O` was run?
A: inactive

Q: Which cytotoxicity call does the source give for `C[C@@H]1CCCCO[C@H](CN(C)Cc2ccccc2)[C@@H](C)CN([C@@H](C)CO)C(=O)c2cc(NC(=O)NC3CCCCC3)ccc2O1` here?
A: inactive

Q: `C[C@@H]1CCCCO[C@@H](CN(C)C(=O)Nc2ccc(F)cc2)[C@@H](C)CN([C@H](C)CO)C(=O)c2cc(NC(=O)C3CCCCC3)ccc2O1` was tested. Which cytotoxicity call did it give?
A: inactive

Q: For `C[C@H](CO)N1C[C@H](C)[C@H](CN(C)Cc2ccc(Cl)c(Cl)c2)Oc2ccc(NC(=O)Nc3ccccc3)cc2CC1=O`, which cytotoxicity call is on record?
A: active

Q: Which cytotoxicity call does the source give for `CC(C)NC(=O)Nc1ccc2c(c1)C(=O)N([C@H](C)CO)C[C@@H](C)[C@@H](CN(C)S(=O)(=O)c1cn(C)cn1)O2` here?
A: inactive

Q: `COc1ccc(CN(C)C[C@@H]2Oc3ccc(NC(=O)Nc4cccc5ccccc45)cc3CC(=O)N([C@@H](C)CO)C[C@@H]2C)cc1` was tested. Which cytotoxicity call did it give?
A: active

Q: For `C[C@@H]1CN([C@H](C)CO)C(=O)c2cc(NS(=O)(=O)c3ccc(F)cc3)ccc2O[C@@H]1CN(C)Cc1ccc(Oc2ccccc2)cc1`, which cytotoxicity call is on record?
A: active

Q: For `COc1cccc(S(=O)(=O)N(C)C[C@@H]2Oc3c(NC(=O)Nc4cccc5ccccc45)cccc3C(=O)N([C@@H](C)CO)C[C@H]2C)c1`, which cytotoxicity call is on record?
A: inactive

Q: With `C[C@@H]1CN([C@H](C)CO)C(=O)Cc2cc(NS(=O)(=O)c3ccc(Cl)cc3)ccc2O[C@H]1CN(C)C(=O)Nc1cccc2ccccc12` as the compound, how does the cytotoxicity call read?
A: inactive

Q: For `COc1ccc(NC(=O)N(C)C[C@H]2Oc3ccc(NS(=O)(=O)c4c(C)noc4C)cc3CC(=O)N([C@H](C)CO)C[C@H]2C)cc1`, which cytotoxicity call is on record?
A: inactive

Q: Which cytotoxicity call does the source give for `C[C@@H]1CN([C@H](C)CO)C(=O)Cc2cc(NC(=O)Cc3cn(C)c4ccccc34)ccc2O[C@@H]1CN(C)Cc1ccc(-c2ccccc2)cc1` here?
A: inactive

Q: `C[C@@H]1CCCCO[C@@H](CN(C)Cc2ccc3c(c2)OCO3)[C@H](C)CN([C@H](C)CO)C(=O)c2cc(NC(=O)Nc3cccc4ccccc34)ccc2O1` was tested. Which cytotoxicity call did it give?
A: active

Q: With `C[C@@H]1CCCCO[C@H](CN(C)C(=O)Nc2ccc3c(c2)OCO3)[C@H](C)CN([C@@H](C)CO)C(=O)c2cc(NS(=O)(=O)c3ccc(F)cc3)ccc2O1` as the compound, how does the cytotoxicity call read?
A: inactive

Q: Which cytotoxicity call does the source give for `C[C@H]1CN([C@@H](C)CO)C(=O)c2cccc(NC(=O)Nc3ccccc3)c2O[C@@H]1CN(C)Cc1ccc(C(F)(F)F)cc1` here?
A: active

Q: How did the cytotoxicity call turn out when `Cc1cc(C(=O)Nc2ccc3c(c2)C(=O)N(C)[C@@H]2CC[C@H](CC(=O)NCC(F)(F)F)O[C@@H]2CO3)no1` was run?
A: inactive

Q: For `Cc1noc(C)c1NC(=O)Nc1ccc2c(c1)C(=O)N([C@H](C)CO)C[C@H](C)[C@H](CN(C)C(=O)Nc1ccccc1)OCCCC[C@@H](C)O2`, which cytotoxicity call is on record?
A: inactive

Q: With `O=C(C[C@@H]1C[C@@H]2c3cc(NS(=O)(=O)c4ccccc4)ccc3O[C@@H]2[C@H](CO)O1)NCC(F)(F)F` as the compound, how does the cytotoxicity call read?
A: inactive

Q: Which cytotoxicity call does the source give for `C[C@@H]1CN([C@@H](C)CO)C(=O)c2cccc(N(C)C)c2O[C@H]1CN(C)S(=O)(=O)c1ccc(Cl)cc1` here?
A: inactive

Q: How did the cytotoxicity call turn out when `C[C@@H]1CN([C@@H](C)CO)C(=O)Cc2cc(NC(=O)Nc3ccc(C(F)(F)F)cc3)ccc2O[C@@H]1CN(C)Cc1ccccc1` was run?
A: active

Q: How did the cytotoxicity call turn out when `C[C@@H]1CN([C@H](C)CO)C(=O)c2cc(NC(=O)c3ccncc3)ccc2O[C@@H](C)CCCCO[C@H]1CN(C)C(=O)Nc1cccc2ccccc12` was run?
A: active

Q: `C[C@H]1CN([C@@H](C)CO)C(=O)c2cccc(NC(=O)Nc3ccc(C(F)(F)F)cc3)c2O[C@@H]1CN(C)C(=O)Nc1ccc(C(F)(F)F)cc1` was tested. Which cytotoxicity call did it give?
A: active
